Article PMC5540273 (PLoS ONE, 2017)
pKd: −log10 of the molar value.

Key:
LKB1 = test system: T1, LKB1
T1 construct: gene STK11

LOK = test system: T2, LOK
T2 construct: gene STK10

MEK1 = test system: T3, MEK1
T3 construct: gene MAP2K1
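Further: kd values determined as follow-up on hits from a single-replicate KINOMEscan panel screen.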

Q: With `CCn1c(-c2nonc2N)nc2ccccc21` [SB-693162/GW549034] as the compound, how does the pKd (LATS2) read?
A: 5.74

Q: And the pKd (LRRK2)?
A: < 5.00

Q: `Nc1ncnc2c1ncn2-c1cccc2ccccc12` [SKF-97184] was tested. Which pKd (LKB1) did it give?
A: < 5.00

Q: With `Cc1nnc(-c2ccc(C)c(-c3ccc(C(=O)O)cc3)c2)o1` [GW608005] as the compound, how does the pKd (LOK) read?
A: < 5.00

Q: How did the pKd (LOK) turn out when `COc1cc2ncn(-c3cc(OCc4ccncc4Br)c(C(N)=O)s3)c2cc1OC` [GW854278] was run?
A: 6.30

Q: How did the pKd (LRRK2) turn out when `Cc1ccccc1COc1cc(-n2cnc3cc(Cl)ccc32)sc1C(N)=O` [GW813349] was run?
A: < 5.00

Q: `Nc1n[nH]c2nnc(-c3ccccc3)c(-c3ccccc3)c12` [GW554060] was tested. Which pKd (LYN) did it give?
A: < 5.00

Q: How did the pKd (MAK) turn out when `CCS(=O)(=O)c1ccc(OC)c(Nc2ncc(-c3ccc(F)cc3)o2)c1.Cl` [GW591947] was run?
A: < 5.00

Q: How did the pKd (MAP4K2) turn out when `Cc1nnc(-c2ccc3ncn(-c4ccc(S(C)=O)cc4)c3c2)o1` (centres unmarked) was run?
A: < 5.00

Q: `CN1C(=O)C(Nc2cc(Cl)c(O)c(Cl)c2)=C(c2ccc(Cl)cc2)C1=O` [SB-404321] was tested. Which pKd (MAPKAPK2) did it give?
A: < 5.00

Q: `CN1C(=O)C(Nc2ccccc2)=C(c2ccccc2)C1=O` [SB-300079] was tested. Which pKd (MAST1) did it give?
A: < 5.00

Q: With `Cc1cccc(-c2nc(Nc3ccc4c(cnn4C)c3)c3ccccc3n2)n1` [GW876731] as the compound, how does the pKd (MAST1) read?
A: < 5.00

Q: How did the pKd (MEK1) turn out when `COc1cc2nccc(Nc3cccc(Oc4ccccc4)c3)c2cc1OC.Cl` [GW284543] was run?
A: 7.00

Q: `Cn1c(=O)c(F)c(Nc2ccc(I)cc2F)c2c(=O)n(OC[C@H](O)CO)cnc21` was tested. Which pKd (MEK1) did it give?
A: 7.47
